Source: PubChem BioAssay (NCATS)
Results filed as inconclusive are left out. A number with no mark means an inactive call. Activity calls are given as the source filed them. Calls follow the shape of the dose curve; as a rule, active = well fitted curve in the direction sought with a large enough effect; inconclusive = small, poorly fitted or top-dose-only effect, or another doubt; inactive = no such curve, though single readings can be large; an effect the other way counts as inactive or inconclusive.

Each molecule was assayed on Zika virus NS2B-NS3 protease (assay: Primary screen GU AMC qHTS for Zika virus inhibitors (AID 1347154; also: nearly all actives have a fitted effect of over 70% in size; also: potency is read from the fitted curve at half-maximal effect;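 as to activity change, negative = inhibition: 0% = no-inhibitor control and -100% = no-enzyme control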)). Conditions: Zika NS2B-NS3 unlinked protease, AMC fluorogenic substrate; series mostly up to 54.1 µM; activity change, negative = inhibition: at the top concentration.
Summary of the method: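 Unlinked Zika NS2B hydrophilic domain/NS3 protease domain noncovalent complex (25 nM final) in 10 mM Tris-HCl pH 8.0, 0.01% Tween 20, with AMC peptide substrate. Fluorescence (ex 340, em 450 nm) change over 15 min, room temperature; percent inhibition fitted to 4-parameter Hill equation.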

Row | SMILES | activity change, negative = inhibition | Potency
1 | CC(Cc1ccccc1)NCCCCl (stereo not drawn) | -4.37% | –
2 | Nc1ccccc1C(=O)OCC(O)CO (stereo not drawn) | – | 16.1 µM (active)
3 | O=C(N[C@@H]1N=C(c2ccccc2F)c2cccc3c2N(CC3)C1=O)c1cc2ccccc2[nH]1 | -12.5% | –
4 | C[C@]12Cc3nonc3C[C@@H]1CC[C@@H]1[C@@H]2CC[C@@]2(C)[C@H]1CC[C@]2(C)O | -5.33% | –
5 | CCOC(=O)NC(C)(C)Cc1ccc(Cl)cc1 | -5.58% | –
6 | CC(C)(C)OC(=O)c1ncn2c1[C@@H]1CCCN1C(=O)c1c(Br)cccc1-2 | 0.553% | –
7 | CC[C@H]1C[C@H]2[C@@H]3CCC4=CC(=O)CC[C@@H]4[C@H]3CC[C@]2(C)[C@H]1O | -1.59% | –
8 | CCCOC(=O)Cc1ccc(OCC(=O)N(CC)CC)c(OC)c1 | -6.4% | –
9 | O=C(N[C@H]1N=C(c2ccccc2F)c2cccc3c2N(CC3)C1=O)c1cc2ccccc2[nH]1 | -13.4% | –
10 | C[C@]12CC[C@H]3[C@@H](CCC4=CC(=O)CC[C@@]43C)[C@@H]1CC[C@@H]2C(=O)O | 0.908% | –
11 | CCOC(=O)c1cncn1C(C)c1ccccc1 (stereo not drawn) | -3.2% | –
12 | COc1ccc2c3c1O[C@H]1[C@@H](O)C=C[C@H]4[C@@H](C2)N(C)CC[C@@]341 | 5.13% [at 104 µM] | –
13 | CCN(Cc1ccc(Cl)nc1)/C(=C/[N+](=O)[O-])NC | 1.34% | –
14 | Cc1c(Cl)c(=O)oc2cc(OP(=O)(OCCCl)OCCCl)ccc12 | – | 14.4 µM (active)
15 | CNC(C)Cc1ccc2c(c1)OCO2 (stereo not drawn) | -1.09% [at 104 µM] | –
16 | C[N+]1(CCC(C(N)=O)(c2ccccc2)c2ccccc2)CCCCC1 | 4.21% | –
17 | CC(CC(C(N)=O)(c1ccccc1)c1ccccc1)N(C)C (stereo not drawn) | 4% | –
18 | COP(=S)(OC)Oc1ccc(S(N)(=O)=O)cc1 | -0.0379% | –
19 | CN(C)C(=O)Oc1cc(OC(=O)N(C)C)cc(C(O)CNC(C)(C)C)c1 (stereo not drawn) | -3.84% | –

Row | SMILES | activity change, negative = inhibition | Potency
20 | CC(Cc1ccc2c(c1)OCO2)NO (stereo not drawn) | -8.74% [at 104 µM] | –
21 | C[N+]1(C)[C@@H]2CC[C@H]1CC(OC(=O)C(CO)c1ccccc1)C2 (stereo partly drawn) | -3.26% | –
22 | CC(CC(C#N)(c1ccccc1)c1ccccc1)N(C)C (stereo not drawn) | 0.532% [at 104 µM] | –
23 | CN1C[C@@H](NS(=O)(=O)N(C)C)C[C@@H]2c3cccc4c3c(cn4C)C[C@H]21 | 2.54% | –
24 | C[C@]12CC[C@H](O)CC1=CC[C@@H]1[C@@H]2CC[C@]2(C)C(=O)CC[C@@H]12 | 3.05% | –
25 | O=C(O)CCCCCCNC1c2ccccc2CCc2ccccc21 | -4.43% | –
26 | CCN(CC)C(C)C(=O)c1ccccc1 (stereo not drawn) | -5.72% | –
27 | CCCN(CCC)CCc1c[nH]c2ccccc12 | -1.42% [at 104 µM] | –
28 | CNC(=O)Oc1cccc2ccccc12 | -14.3% | –
29 | Cc1cccc(Cc2cnc[nH]2)c1C | 1.44% | –
30 | CCOC(=O)C1(c2ccccc2)CCN(CCc2ccc(N)cc2)CC1 | -8.32% | –
31 | CN(C)CCc1c[nH]c2ccccc12 | -1.19% [at 194 µM] | –
32 | CCC1(CC)C(=O)NC(=O)NC1=O | -1.85% | –
33 | CCCC[N+]1(C)[C@@H]2CC(OC(=O)[C@H](CO)c3ccccc3)C[C@H]1[C@@H]1O[C@@H]12 (stereo partly drawn) | 4.98% | –
34 | O=C(CCCCl)c1ccc(F)cc1 | -7.59% | –
35 | CCCCC1C(=O)NC(=O)N(C2CCCCC2)C1=O (stereo not drawn) | -6.03% | –
36 | CCOC(=O)c1ncn2c1CN(C)C(=O)c1c(I)cccc1-2 | -3.31% | –
37 | ClCCCN1CCN(c2cccc(Cl)c2)CC1 | -0.166% | –

These molecules were tested on Zika virus NS2B-NS3 protease (unlinked complex) (assay: Primary screen GU Rhodamine qHTS for Zika virus inhibitors: Unlinked NS2B-NS3 protease assay (AID 1347159; also: % is scaled to controls: 0 for no effect and ±100 for the full control effect; nearly all actives have a fitted effect of over 60% in size)). Conditions: Recombinant ZIKV NS2B-NS3 protease, Rhodamine110 substrate fluorescence; series mostly up to 107 µM; activity change, negative = inhibition: at the top concentration.
Summary of the method: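 Percent inhibition derives from the 15-min fluorescence change (ex 480, em 540 nm), normalized to no-enzyme and no-inhibitor wells. Reactions contained 25 nM NS2B-NS3 complex and 1.5 microM substrate in 10 mM Tris-HCl pH 8.0.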

Row | SMILES | activity change, negative = inhibition
38 | O=C(N[C@@H]1N=C(c2ccccc2F)c2cccc3c2N(CC3)C1=O)c1cc2ccccc2[nH]1 | 0% [at 32.5 µM]
39 | CCOC(=O)NC(C)(C)Cc1ccc(Cl)cc1 | 0%
40 | CC[C@H]1C[C@H]2[C@@H]3CCC4=CC(=O)CC[C@@H]4[C@H]3CC[C@]2(C)[C@H]1O | 8.13%
41 | CCCOC(=O)Cc1ccc(OCC(=O)N(CC)CC)c(OC)c1 | 0% [at 57.1 µM]
42 | O=C(N[C@H]1N=C(c2ccccc2F)c2cccc3c2N(CC3)C1=O)c1cc2ccccc2[nH]1 | 17.4%
43 | CCOC(=O)c1cncn1C(C)c1ccccc1 (stereo not drawn) | -8.81%
44 | Cc1nnc2n1-c1sc(CCc3ccc(CC(C)C)cc3)cc1C(c1ccccc1Cl)=NC2C (stereo not drawn) | 3.65%
45 | C[C@]12CC[C@H](O)CC1=CC[C@@H]1[C@@H]2CC[C@]2(C)C(=O)CC[C@@H]12 | -1.31%
46 | O=C(O)CCCCCCNC1c2ccccc2CCc2ccccc21 | 4.32%
47 | CCCC[N+]1(C)[C@@H]2CC(OC(=O)[C@H](CO)c3ccccc3)C[C@H]1[C@@H]1O[C@@H]12 (stereo partly drawn) | 23.8%
48 | CCOC(=O)c1ncn2c1CN(C)C(=O)c1c(I)cccc1-2 | 6.14%

The molecules below were run on Zika virus NS2B-NS3 protease (linked construct) (assay: Primary screen NINDS Rhodamine qHTS for Zika virus inhibitors (AID 1347160; also: nearly all actives have a fitted effect of over 55% in size; as to activity change, negative = inhibition: % is scaled to controls: 0 for no effect and ±100 for the full control effect)). Conditions: purified NS2B-NS3 protease, Rhodamine110 substrate fluorescence; series mostly up to 57.1 µM; activity change, negative = inhibition: at the top concentration.
Summary of the method: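 In 10 mM Tris-HCl pH 8.0 containing 0.01% Tween 20, linked NS2B-NS3 protease (25 nM final) is exposed to test compounds for 15 min. Cleavage of 1.5 microM Rhodamine110 substrate is tracked by fluorescence over 15 min.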

Row | SMILES | activity change, negative = inhibition | outcome
49 | CCOC(=O)NC(C)(C)Cc1ccc(Cl)cc1 | 19.1% | –
50 | CC[C@H]1C[C@H]2[C@@H]3CCC4=CC(=O)CC[C@@H]4[C@H]3CC[C@]2(C)[C@H]1O | 14.8% | –
51 | O=C(N[C@H]1N=C(c2ccccc2F)c2cccc3c2N(CC3)C1=O)c1cc2ccccc2[nH]1 | -5.66% | –
52 | CCOC(=O)c1cncn1C(C)c1ccccc1 (stereo not drawn) | -8.85% | –
53 | C[C@]12CC[C@H](O)CC1=CC[C@@H]1[C@@H]2CC[C@]2(C)C(=O)CC[C@@H]12 | 17.7% | –
54 | O=C(O)CCCCCCNC1c2ccccc2CCc2ccccc21 | 5.76% | –
55 | CN(C)CCc1c[nH]c2ccccc12 | 30% [at 112 µM] | –
56 | CCCC[N+]1(C)[C@@H]2CC(OC(=O)[C@H](CO)c3ccccc3)C[C@H]1[C@@H]1O[C@@H]12 (stereo partly drawn) | -1.11% | –
57 | CCCCC1C(=O)NC(=O)N(C2CCCCC2)C1=O (stereo not drawn) | – | inactive
58 | CCOC(=O)c1ncn2c1CN(C)C(=O)c1c(I)cccc1-2 | 7.75% | –
